The source of these data is PubChem BioAssay (EPA / NIEHS).

Records with an inconclusive call do not appear. Some structures have more than one record in an assay (separate samples or runs), and their calls can disagree. Active and inactive are the calls of the source. The calls were made as follows, unless noted: active = hit-call score of the fitted dose curve at least 0.9, where 1 is the maximum; inactive = score below 0.9.

Test [1] in a line: CCTE_Simmons_MITO_max_resp_rate: CCTE's HepG2 Seahorse XF Respirometric Screening Assay at Maximal Respiratory State [uncoupled], Simmons Lab (AID 2284002). As to conditions: actives raise or lower the signal. An outline of the steps: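 HepG2 oxygen consumption was read on a Seahorse XF96 after FCCP uncoupler injection, following test compound injection; 7 concentrations, 125 nM–100 uM final, three biological replicates. Bidirectional fitting against DMSO vehicle baseline.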

Test [2] can be described thus: CCTE_Simmons_MITO_viability: CellTiter-Glo Viability Assessment for CCTE's HepG2 Seahorse XF Respirometric Screening Assay [post-hoc], Simmons Lab (AID 2284007; active = hit-call score of the fitted dose curve at least 0.9, where 1 is the maximum). In outline: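 HepG2 cells from the Seahorse XF respirometry run were exposed 90 min to a 7-point series, 125 nM–100 uM final, DMSO vehicle; ATP content then read by luciferase luminescence. Three biological replicates, technical singles; loss of signal fitted versus DMSO.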

A short description of test [3]: CCTE_Harrill_HTTr_Viability_MCF7: CCTE's 6-hour Cell Viability Assessment for the High-Throughput Transcriptomics (HTTr) Platform, in MCF-7 cells cultured in DMEM + 10% fetal bovine serum, Harrill Lab (AID 2284010). In outline: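 Membrane integrity was scored by high-content imaging of propidium iodide dye exclusion after a 6 h exposure across an eight-point dilution series. Data were fitted bidirectionally relative to DMSO as negative control and baseline.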

A short description of test [4]: CCTE_Harrill_HTTr_Apoptosis_MCF7: CCTE's 6-hour Apoptosis Assessment for the High-Throughput Transcriptomics (HTTr) Platform, in MCF-7 cells cultured in DMEM + 10% fetal bovine serum, Harrill Lab (AID 2284011). In outline:
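MCF-7 cells in DMEM + 10% fetal bovine serum were exposed to chemicals for 6 hours over an eight-point dilution series. Caspase-3/7 activation was imaged by high content imaging with CellEvent Caspase 3/7 Green; bidirectional fitting used DMSO as baseline.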

Test [5] can be described thus: CCTE_Shafer_MEA_acute_spike_number: CCTE's Neural Acute Assay for Total Number of Spikes, Shafer Lab (AID 2284008).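 As to AC50: curve fitted for decrease in spike count so AC50 reflects inhibitors.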 An outline of the steps: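 Primary rat cortical neurons on 16-electrode MEA wells; on DIV 13 or 15, 40-min baseline then 40-min recording with compound (0.03-40 uM) at 37 C. Spikes detected at 8x rms noise; percent change versus baseline, DMSO as negative control.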

The nature of test [6]: CCTE_Shafer_MEA_acute_firing_rate_mean: CCTE's Neural Acute Assay for Mean Firing Rate, Shafer Lab (AID 2284009).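 Also: analyzed for loss of signal so actives lower firing rate relative to DMSO.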 An outline of the steps:
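Rat primary cortical neurons on 48-well MEA plates, dosed at 0.03-40 uM on DIV 13 or 15; 40 min spontaneous activity recorded at 37 C before and after compound. Spike rate per electrode averaged per well, expressed as percent change from baseline.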

The nature of test [7]: CCTE_Shafer_MEA_acute_burst_number: CCTE's Neural Acute Assay for Single-Electrode Bursts, Shafer Lab (AID 2284013). An outline of the steps:
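Primary rat cortical neurons on 16-electrode MEA wells, treated on DIV 13 or 15 with compound at 0.03-40 uM. Single-electrode burst count from 40-min recordings at 37 C before and after exposure; percent change from baseline per well, DMSO negative control.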

Test [8] can be described thus: CCTE_Shafer_MEA_acute_burst_duration_mean: CCTE's Neural Acute Assay for Mean Burst Duration, Shafer Lab (AID 2284014).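 Also: hits are decreases in mean burst duration relative to DMSO controls.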 An outline of the steps:
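Rat primary cortical neurons on 48-well MEA, treated at DIV 13 or 15 with 0.03-40 uM in at least 3 wells. Value is percent change in mean burst duration, comparing 40 min recordings at 37 C before and during exposure.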

The nature of test [9]: CCTE_Shafer_MEA_acute_per_burst_spike_number_mean: CCTE's Neural Acute Assay for Average Number of Spikes Per Burst, Shafer Lab (AID 2284015).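 Also: hits are decreases in mean spikes per burst versus baseline.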 In outline: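 We recorded spontaneous network firing of rat cortical neurons for 40 min before and 40 min during exposure to compound at 0.03-40 uM, at 37 C. Spikes were detected adaptively at 8x rms noise, and the change in average spikes per burst was fitted against DMSO.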

Test [10] can be described thus: CCTE_Shafer_MEA_acute_burst_percentage_mean: CCTE's Neural Acute Assay for Percentage of Spikes in a Burst, Shafer Lab (AID 2284017).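 As to AC50: curve fitted for loss of signal so potency reflects decreased burst percentage.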 In outline: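 Compounds were tested at 0.03-40 uM on primary rat cortical neuron networks grown over microelectrodes, with at least three wells per compound. Spontaneous firing was recorded for 40 min before and 40 min after dosing, and the change in burst percentage was computed per well.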

The nature of test [11]: CCTE_Shafer_MEA_acute_burst_percentage_std: CCTE's Neural Acute Assay for Standard Deviation of Burst Percentage, Shafer Lab (AID 2284018).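 Also: fitted in the negative direction so actives lower burst percentage SD.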 In outline: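 Rat primary cortical neurons on 48-well MEAs, DIV 13 or 15, 37 C. 40-min baseline then 40-min recording with compound (0.03-40 uM); well-level SD of per-electrode burst spike percentage, expressed as percent change from baseline.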

The nature of test [12]: CCTE_Shafer_MEA_acute_per_network_burst_spike_number_std: CCTE's Neural Acute Assay for Standard Deviation of Number of Spikes in a Network Burst, Shafer Lab (AID 2284020).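 Also: fitted for decrease in spike-number SD versus DMSO so actives lower it.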 An outline of the steps:
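Rat primary cortical neurons on 48-well MEA (16 electrodes/well), treated DIV 13 or 15 at 0.03-40 uM, ≥3 wells per compound. 40 min recordings at 37 C before and after dosing; value is percent change in network-burst spike-number SD, negative direction vs DMSO.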

Test [13] in a line: CCTE_Shafer_MEA_acute_per_network_burst_electrodes_number_mean: CCTE's Neural Acute Assay for Mean Number of Electrodes in a Network Burst, Shafer Lab (AID 2284021).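 Also: curves fitted for decreases only so hits reduce electrodes per burst.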 In outline:
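Rat primary cortical neurons on 16-electrode MEA wells were recorded 40 min at baseline on DIV 13 or 15, then 40 min after compound (0.03-40 uM), at 37 C. Value is percent change per well, fitted in loss direction versus DMSO.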

Test [14] is described as follows: CCTE_Harrill_HTTr_CellCount_MCF7: CCTE's Cell Proliferation Assessment for the High-Throughput Transcriptomics (HTTr) Platform, Harrill Lab (AID 2284012; active = hit-call score of the fitted dose curve at least 0.9, where 1 is the maximum;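 also: cells exposed to compound for six hours; intended direction is loss of nuclei count meaning fewer cells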). In outline:
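MCF-7 cells were exposed for 6 h to an eight-point dilution series; Hoechst-labeled nuclei were counted by high content imaging. Curves were fitted bidirectionally against DMSO as negative control and baseline, with signal loss indicating reduced cell count.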

For the compound `Nc1cccc(N)c1`, the compound was classed as inactive in [1], in test [2], in test [3] and in test [4].
For `Cn1cnc([N+](=O)[O-])c1Sc1ncnc2nc[nH]c12`, the outcome in test [5], in test [6], in test [3], in test [4], in [7] and in test [8] was inactive. In addition, the outcome in test [9], in test [10], in test [11], in test [12] and in test [13] was inactive.
As to `O=P(OC(CCl)CCl)(OC(CCl)CCl)OC(CCl)CCl`, the result in test [5], in test [6], in test [3], in test [4], in [14] and in [7] was inactive. The compound was classed as inactive in [8], in test [9], in test [10], in test [11], in test [12] and in [13]. In addition, the half-maximal activity concentration (AC50) in test [10] is 23.1 µM (active); in test [11], 31.6 µM (active).
As to `COc1ccc(/C=C/S(=O)(=O)NC(=O)c2ccc(C)cc2Cl)cc1`, the AC50 in [1] was 15.2 µM (active). The result in test [3] and in [4] was inactive.
Regarding `CC(C)=CCC/C(C)=C/CO`, the compound was called inactive in [1], in test [3] and in [4].
Consider `CCOC(=O)COc1ccc2c(c1)CC(NCC(O)c1cccc(Cl)c1)CC2` (configuration not stated), for which the AC50 in test [1] is 62.7 µM (active). Besides, the result in test [3], in test [4] and in test [14] was inactive.
As for `O=c1[nH]c2ccc(S(=O)CCN3CCC(Cc4ccc(F)cc4)CC3)cc2o1` (configuration not stated), the AC50 in test [1] is 35.5 µM (active). Further, the outcome in test [3] and in [4] was inactive.
For the compound `O=C(O)CCN(C1(C(=O)NO)CCCC1)S(=O)(=O)c1ccc(Oc2ccc(F)cc2)cc1`, the compound was called inactive in test [5], in test [6], in [3], in test [4], in [7] and in test [8]. For the same compound, the compound was called inactive in test [9], in test [10], in [11], in test [12] and in [13].
As for `CCCC(=O)OCC`, the outcome in [3] and in test [4] was inactive.
On to `CCn1nc(Cc2ccccc2)cc1C1CCN(C[C@H]2C[C@H](N(C)[C@@H](C(=O)O)C(C)C)C[C@@H]2c2cccc(F)c2)CC1`, for which the call in test [1], in [3], in test [4] and in [14] was inactive.
Consider `O=c1n(CC2CO2)c(=O)n(CC2CO2)c(=O)n1CC1CO1` (configuration not stated), for which the result in [3] and in [4] was inactive.
`CC(=O)OC[C@H]1O[C@@](COC(C)=O)(O[C@H]2O[C@H](COC(C)=O)[C@@H](OC(C)=O)[C@H](OC(C)=O)[C@H]2OC(C)=O)[C@@H](OC(C)=O)[C@@H]1OC(C)=O`: the result in [3] and in test [4] was inactive.
On to `COc1cccc(-c2ccc(/C=C\CN3CCCCCC3)cc2Cl)c1`, for which the AC50 in test [1] was 65.8 µM (active); in test [5], 3.65 µM (active); in test [6], 3.65 µM (active); in test [10], 1.34 µM (active). Besides, the result in test [3], in [4], in [7], in [8], in test [9] and in test [11] was inactive. Also, the compound was classed as inactive in [12] and in test [13].
Take `CC/C(=C\C(=N/O)C(N)=O)C(C)[N+](=O)[O-]` (configuration not stated): the outcome in test [3] and in test [4] was inactive.
For the compound `CC(C)=CCC/C(C)=C\CO`, the outcome in test [3] and in [4] was inactive.
Regarding `Cn1c(=O)c2c(ncn2C)n(C)c1=O`, the call in [5], in test [6], in test [3], in test [4], in [7] and in test [10] was inactive. For the same compound, the compound was classed as inactive in test [12] and in test [13]. Further, the AC50 was 30.8 µM (active) in test [8], 31.8 µM (active) in test [9] and 20 µM (active) in test [11].
Take `CC[C@H]1OC(=O)[C@H](C)[C@@H](O[C@H]2C[C@@](C)(OC)[C@@H](O)[C@H](C)O2)[C@H](C)[C@@H](O[C@@H]2O[C@H](C)C[C@H](N(C)C)[C@H]2O)[C@](C)(O)C[C@@H](C)C(=O)[C@H](C)[C@@H](O)[C@]1(C)O`: the outcome in [5], in [6], in test [3], in test [4], in test [7] and in [8] was inactive. The call in test [9], in test [10], in test [11], in test [12] and in [13] was inactive.
For `COC(=O)CC(=O)OC`, the result in [3] and in [4] was inactive.
With `Cc1ccc(C)c(O)c1`, the result in [3] and in [4] was inactive.
In the case of `Cc1c(-c2cccnc2)c2ccccc2n1CCCCC(=O)O`, the outcome in test [1], in [2], in test [3] and in test [4] was inactive.
Regarding `COc1ccc2sc(C(=O)Nc3nnn[nH]3)c(OC(C)C)c2c1`, the compound was classed as inactive in [1], in test [5], in test [6], in test [3], in [4] and in [7]. Also, the compound was classed as inactive in test [8], in [9], in test [10], in test [11], in [12] and in [13].
Consider `CC(C)=CCCC(C)=CC=O`, for which the result in test [1], in test [5], in [6], in test [3], in test [4] and in test [7] was inactive. For the same compound, the compound was classed as inactive in [8], in test [9], in [10], in test [11], in [12] and in test [13].
Turning to `C1=CCCC=CCCC=CCC1`, the result in test [3] and in [4] was inactive.
Regarding `COC(=O)c1ccccc1O`, the outcome in test [3] and in test [4] was inactive.
`C[C@](N)(Cc1ccc(O)c(O)c1)C(=O)O`: the result in [3] and in test [4] was inactive.
In the case of `On1ccccc1=S`, the result in test [5], in [6], in test [3], in test [4], in [7] and in [8] was inactive. Moreover, the compound was called inactive in test [9], in test [10], in [11], in [12] and in [13].
Take `CCCCCCCCCCCCc1ccccc1`: the outcome in test [5], in test [6], in test [3], in test [4], in [7] and in test [8] was inactive. For the same compound, the compound was called inactive in test [9], in [10], in test [11], in [12] and in test [13].
As to `CCCCC(CC)COC(=O)CCCCCCCCC(=O)OCC(CC)CCCC` (configuration not stated), the result in [5], in [6], in [3], in test [4], in test [7] and in [8] was inactive. Moreover, the call in [9], in test [10], in [11], in [12] and in test [13] was inactive.

As a reminder, the AC50 is the concentration at which the activity in the assay is half-maximal.
